# From PubChem
# The sample as a whole holds a higher share of hits than the screen did.
# CD40 NFkB inh – CD40 pathway inhibition in BL2 cells; BL2 NF-kB luciferase reporter, CD40L-induced, 4 h; inhibition, % at 10 µM; 83,000 compounds, 0.94% hits; AID 1053188;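 active means mean inhibition of at least 50% with a set share of replicates also reaching that level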
# Hits are given with their value; – = inactive; [ ] = another dose, or the depositor's remark.
SMILES,CD40 NFkB inh
O=C(C1CC1)N1C[C@@H]2N[C@H](C1)[C@@H]2c1ccc(-c2ccncc2)cc1,69.9
O=C(O)[C@H]1[C@H](CO)[C@H]2Cn3c(ccc(-c4ccc(F)cc4)c3=O)[C@@H]1N2CC1CCCC1,–
CS(=O)(=O)N1C[C@@H]2C(c3ccc(Br)cc3)[C@H](C1)N2CC1CC1 (stereo partly specified),–
Cc1ccc(OC(=O)N(C)C[C@H]2OCc3ccccc3-c3c(n(C)c4ccccc34)C(=O)N([C@H](C)CO)C[C@H]2C)cc1,–
N#CC(C#N)=NNc1cccc(Cl)c1,75.2[25 µM]
C/C=C/c1ccc(C2[C@@H]3CN(C(=O)C4CC4)C[C@H]2N3)cc1 (stereo partly specified),–
COc1ccc(C#Cc2ccc([C@@H]3[C@H](CO)N4CCCCN(C(=O)Cc5ccccc5)C[C@@H]34)cc2)cc1,–
O=C1CNC[C@@H]2[C@H](c3ccc(Br)cc3)[C@@H](CO)N12,–
CC1CC(C)(O)CC(C(O)CC2CC(=O)NC(=O)C2)C1=O (stereo unspecified),96
CN1[C@@H]2c3cccc(=O)n3C[C@H]1[C@H](CO)[C@H]2C(=O)NCC1CC1,–
COC(=O)[C@@H]1[C@@H](CO)[C@@H]2Cn3c(ccc(-c4ccccc4F)c3=O)[C@H]1N2Cc1cccnc1,–
CC12CCC3C(CCC4C(=O)C(=O)CCC43C)C1CCC2=O (stereo unspecified),–
CCNC(=O)[C@H]1O[C@@H](n2cnc3c(N)ncnc32)[C@H](O)[C@@H]1O,–
CS(=O)(=O)N1CC2NC(C1)C2c1ccc(Br)cc1 (stereo unspecified),–
C=CCN1CCC23c4c5ccc(O)c4OC2/C(=N\NC(=O)c2ccccc2)CCC3(O)C1C5 (stereo unspecified),–
O=C(O)[C@@H]1[C@@H](CO)[C@@H]2Cn3c(ccc(-c4ccccc4)c3=O)[C@H]1N2S(=O)(=O)c1ccccc1F,–
O=C1CNC[C@H]2[C@@H](c3ccc(Br)cc3)[C@@H](CO)N12,–
CC(=O)C1CCC2C3CCC4CC(O)CCC4(C)C3CCC12C#N (stereo unspecified),–
COc1ccc(OC(=O)N(C)C[C@H]2OCc3ccccc3-c3c(n(C)c4ccccc34)C(=O)N([C@H](C)CO)C[C@@H]2C)cc1,–
COC(=O)[C@@H]1[C@@H](CO)[C@@H]2Cn3c(ccc(-c4cccnc4)c3=O)[C@H]1N2S(=O)(=O)c1ccccc1C,–
C/C=C/c1ccc(C2[C@@H]3CN(Cc4cocn4)C[C@H]2N3)cc1 (stereo partly specified),–
COC(=O)[C@@H]1[C@@H](CO)[C@@H]2Cn3c(cccc3=O)[C@H]1N2Cc1nccs1,–
CC(=O)N1C[C@@H]2C(c3ccc(Br)cc3)[C@H](C1)N2CC1CC1 (stereo partly specified),–
CN(C)CC#Cc1ccc([C@@H]2[C@H](CO)N3CCCCN(C(=O)Cc4ccccn4)C[C@@H]23)cc1,–
COc1ccc2[nH]c(C)c(CCNCc3cn(C)c4ccccc34)c2c1,–
SMILES,CD40 NFkB inh
COc1ccc2[nH]c3c(c2c1)CCN=C3C,58
COC(=O)C=CC(=O)NC1CCC2(O)C3Cc4ccc(O)c5c4C2(CCN3CC2CC2)C1O5 (stereo unspecified),–
CC(C)=CCCN1CCC(NC(=O)[C@](O)(c2ccccc2)C2CCCC2)CC1,–
OCC1OC(n2cnc3cc(Cl)c(Cl)cc32)C(O)C1O (stereo unspecified),47
CCCCC1C(=O)NC(=S)N(C)C1=O (stereo unspecified),33
CN1C[C@@H]2N[C@H](C1)C2c1ccc(Br)cc1 (stereo partly specified),–
CC(=O)N1C2CN(C)CC1C2c1ccc(Br)cc1 (stereo unspecified),–
CC1=CC2OC3CC4OC(=O)C=CC=CC(C(C)O)OCC(O)C5(C)OC5C(=O)OCC2(CC1O)C4(C)C31CO1 (stereo unspecified),86
COC(=O)[C@@H]1[C@@H](CO)[C@@H]2Cn3c(cccc3=O)[C@@H]2N1CC1CC1,–
O=C1CC[C@@]2(O)[C@H]3Cc4ccc(O)c5c4[C@@]2(CCN3CC2CC2)[C@H]1O5,–
O=C1/C(=C/c2ccccc2)C[C@@]2(O)C3Cc4ccc(O)c5c4[C@@]2(CCN3CC2CC2)[C@H]1O5,85[25 µM]
O=C(O)[C@@H]1[C@@H](CO)[C@@H]2Cn3c(ccc(-c4cccnc4)c3=O)[C@H]1N2C(=O)Nc1cc(F)ccc1F,–
C=CCN1[C@@H]2CN(C(=O)NC(C)C)C[C@H]1C2c1ccccc1 (stereo partly specified),–
COC(=O)[C@@H]1[C@@H](CO)[C@@H]2Cn3c(ccc(-c4ccccc4F)c3=O)[C@H]1N2C(C)=O,–
CC1CCOC(=O)C=CC=CC(=O)OC2CC3OC4C5OC5(C)C(O)CC4(COC(=O)C1O)C2(C)C31CO1 (stereo unspecified),95
Cc1cccc(S(=O)(=O)N2[C@@H]3c4ccc(-c5ccc(F)cc5)c(=O)n4C[C@H]2[C@H](CO)[C@H]3C(=O)O)c1,–
NC(=O)c1c(Br)n(C2OC(CO)C(O)C2O)c2ncnc(N)c12 (stereo unspecified),55.5
O=C([C@H]1N[C@H]2c3cccc(=O)n3C[C@H]2[C@@H]1CO)N1CCCCC1,–
C#CCN1C(C)=C(C(=O)CCO)C(c2cccc(-n3oo3)c2)C(C(=O)OC)=C1C (stereo unspecified),–
O=C(O)C[C@@H]1CC[C@H]2NC[C@H](O)COC[C@@H]2O1,–
COC(=O)[C@H]1[C@H](CO)[C@H]2Cn3c(ccc(-c4cccc(F)c4)c3=O)[C@@H]1N2C(=O)CC1CC1,–
CC(C)NC(=O)N1C[C@@H]2C(c3ccc(Br)cc3)[C@H](C1)N2CC1CC1 (stereo partly specified),–
O=C(Cc1ccncc1)N1CCCCN2[C@H](CO)[C@H](c3ccc(C#Cc4ccccc4F)cc3)[C@@H]2C1,–
C=CCN1[C@@H]2CN(C(C)=O)C[C@H]1C2c1ccccc1 (stereo partly specified),–
CC(C)C1(NC(=O)C2CC3c4cccc5[nH]cc(c45)CC3N(C)C2)OC2(O)C3CCCN3C(=O)C(Cc3ccccc3)N2C1=O (stereo unspecified),–
SMILES,CD40 NFkB inh
O=C(Cc1ccccn1)N1CCCCN2[C@H](C1)[C@@H](c1ccc(-c3ccccc3F)cc1)[C@@H]2CO,–
c1ccc(Cn2ccnc2)cc1,–
CC=Cc1ccc2n(c1=O)C[C@H]1[C@H](CO)[C@@H](C(=O)OC)[C@@H]2N1C(=O)CC1CC1 (mixture of isomers),–
Clc1ccc(CSC(Cn2ccnc2)c2ccc(Cl)cc2Cl)cc1 (stereo unspecified),49
Cc1ccc(OC(=O)N(C)C[C@@H]2OCc3ccccc3-c3c(n(C)c4ccccc34)C(=O)N([C@@H](C)CO)C[C@H]2C)cc1,55[25 µM]
O=C(O)[C@H]1[C@H](CO)[C@H]2Cn3c(ccc(-c4ccncc4)c3=O)[C@@H]1N2C(=O)C1CCCCC1,–
CN1C2CN(CC(F)(F)F)CC1C2c1ccc(Br)cc1 (stereo unspecified),–
